# Test results reported in PubChem BioAssay AID686971 (National Center for Advancing Translational Sciences (NCATS), 2013).
# The campaign covered roughly 360,000 compounds. About 7,500 (2.1%) were called active. Another 8% or so got no clear call; they are omitted. The list comes from a sample in which actives are over-represented; it also holds similar structures and randomly drawn compounds. Values without a mark were called inactive. Calls come from the whole dose curve; as a rule, active = well fitted cell-killing curve with a large enough effect; inconclusive = small, poorly fitted or top-dose-only effect, or effect the other way, or another doubt; inactive = no such curve, though single readings can be large or run the other way.
# Experiment: qHTS for induction of synthetic lethality in tumor cells producing 2HG: qHTS for the HT-1080-IDH1KD cell line
# Conditions: HT-1080 IDH1 knockdown viability, ATP luminescence, 48 h; series mostly up to 46.1 µM; activity, negative = toxicity: at the top concentration
# Description: Unbiased genomic sequencing for 22 glioma genomes found recurrent mutation of IDH1 on chromosome 2q33, a gene encoding the cytosolic isoform of IIDH1 associated with the tri-carboxylic acid cycle (TCA) that catalyzes the oxidative decarboxylation of isocitrate, yielding alpha-ketoglutarate and CO2 via NADP+ to NADPH conversion. Subsequent studies confirmed the recurrent IDH mutations in up to 70% of secondary gliomas and in 10% of AML cases. In addition, the somatic mutation of cancer-associated IDH1 is a point mutation resulting in various amino-acid substituents at Arginine132 (IDH1 R132), a key residue found in the enzyme's active site that when mutated, results in the loss-of-function in metabolizing isocitrate but confers a gain-of-function to produce the oncometabolite 2-hydroxyglutarate (2HG). This in effect defines IDH1 as an oncogene and provides an extraordinary opportunity to discover chemical probes against mutant IDH1 that may translate into much needed new therapies for glioma and AML patients.
# This assay aims to perform a synthetic-lethal screen for chemical probes specific for 2HG-producing tumor cells using matched paired cell lines (1) HT-1080-NT fibrosarcoma cell line that overproduces 2HG and (2) HT-1080-IDH1KD cell line which has IDH1 expression knocked-down. Desirable compounds are toxic to the NT fibrosarcoma cell line but not to the IDH1KD cell line. The data in this AID corresponds to the results of the qHTS against the HT-1080 IDH1KD cell line.
# [1] Dang L, Jin S, Su SM. IDH mutations in glioma and acute myeloid leukemia. Trends of Mol Med. 2010; 16(9): 387-97.
# [2] Dang L et al. Cancer-associated IDH1 mutations produce 2-hydroxyglutarate. Nature. 2010; 465(7300):966.
# Molecular Libraries Probe Production Centers Network [MLPCN]
# NIH Chemical Genomics Center [NCGC]
# Assay Submitter (PI): Lenny Dang Ph.D., Agios Pharmaceuticals
# Suspensions of trypsinized HT-1080-IDH1KD cells were dispensed into white, tissue culture-treated, solid 1536-well plates at 5uL/well (750 cells/well final concentration) in RPMI medium supplemented with 5% FBS. Plates were incubated at 37 degrees C for 2 hours, after which 23 nL of compounds or DMSO were delivered to each well using a pin tool. Plates were then incubated at 37 degrees C for an additional 48 hours. CellTiter-Glo viability reagent (Promega) was dispensed into wells (2.5uL/well) and incubated at room temperature for 10 minutes. The plates were measured on a PerkinElmer ViewLux plate reader for luminescent signal (clear filter, 1 sec exp.). DMSO-treated control wells and media-only (no cells) control wells were used to normalize %Activity of identified toxic compounds; DMSO-treated wells corresponded to 0%Activity (100% viability), while media-only controls were used to normalize 100%Activity (0% viability). To minimize variability between cell lines, both HT-1080-NT and HT-1080-IDH1KD lines were dispensed and treated with identical compound series in single batches.
# Concentration-response curves were fitted to the signals arising from the resulting luminescence. The concentration-effect curves were then classified based on curve quality (r2), response magnitude and degree of measured activity, and compounds were subsequently categorized based on their curve class.
# Potency is the fitted concentration of half-maximal effect.
Compound,Potency,"activity, negative = toxicity"
CCOC(=O)c1c(C)[nH]c2c1-c1ccccc1C(=O)C2=O,2.91 µM (active),
O=C(/C=C/c1ccc(N2CCOCC2)cc1)c1ccccc1,,-25.3%
COc1ccc(NC(=O)N(C)C[C@@H]2OCc3cn(nn3)CCCC(=O)N([C@H](C)CO)C[C@H]2C)c(OC)c1,,-13.7%
CCOc1ccc(Cl)cc1-c1cc(C(=O)NCc2cccs2)[nH]n1,,0.448%
COc1ccc(/C=C/c2noc(-c3ccccc3OC(C)=O)n2)cc1,,10.9%
CC(=O)N1CCN(Cc2cc(=O)oc3cc(C)ccc23)CC1,,-9.52%
O=C(NCc1ccc(F)cc1)c1cc(C2CCCCN2C(=O)c2ccccn2)on1 (stereo not given),,23.9%
COc1ccc(COC(=O)NC(C(=O)O)c2ccccc2)cc1 (stereo not given),,-4.08%
NC(Cc1ccc(F)cc1)c1csc(Nc2nncc3ccccc23)n1 (stereo not given),25.9 µM (active),
O=C(N/N=C/c1ccccc1O)/C(=C/c1ccccc1)CCO,3.26 µM (active),
CCc1nc(C)cn1S(=O)(=O)c1cc(OC)c(C)cc1C,,-17.7%
CCOC(=O)c1c(C)[nH]c(C)c1C(=O)COC(=O)/C=C/c1cccc([N+](=O)[O-])c1,,-1.39%
CCCS(=O)(=O)NC(=O)C1(C)CCCN(C(=O)c2ccnc(Cl)c2)C1 (stereo not given),,0.0267%
Cc1cc(OCc2ccc(C(=O)Nc3ccc(C(=O)O)cc3)o2)ccc1Cl,23.1 µM (active),
COc1ccc(-n2cc(CNC3CCOCC3)c(-c3cccc(F)c3)n2)cc1,18.4 µM (active),
O=C(CC(O)(C(F)(F)F)C(F)(F)F)Nc1ccc(Cl)c(Cl)c1,11.6 µM (active),
Cc1sc2ccccc2c1CNC[C@H]1O[C@@H](n2ccc(=O)[nH]c2=O)[C@H](O)[C@@H]1O,,14.3%
COc1cccc(CN(C)C(=O)CC[C@H]2O[C@@H](n3cnc4c(NC(=O)c5ccccc5)ncnc43)[C@H](O)[C@@H]2O)c1,,13.1%
CCN(CC)C(=O)C1=C(C)N(Cc2ccccc2)C(=O)C(CC(=O)NC(c2ccccc2)c2ccccc2)C1 (stereo not given),,-2.22%
NNC(=O)c1nnn(-c2nonc2N)c1CN1CCCC1,,-3.44%
COc1ccc(NC(=O)CN(C)C(=O)c2cc(C)oc2C)cc1,,-0.701%
Cc1c(C(=O)N2CCCc3ccccc32)sc2nc(-c3ccccc3)cn12,,8.39%
CCc1nc2c(OCc3ccc(F)c(F)c3)cccn2c1N(C)C(=O)c1ccco1,,0.0356%
Cc1cccc(CN2CCC(CNC(=O)Nc3ccc(F)c(Cl)c3)CC2)c1,14.6 µM (active),
Cn1cnc(S(=O)(=O)N2C[C@@H](O)COC[C@@H]3O[C@H](CC(=O)NC4CCC4)CC[C@H]32)c1,,25.4%
